Data reported in the supplement of paper PMC10681739.

Columns and labels:
ETS1 [1] = biological target: T1, ETS1 (UniProt P14921); assay: ETS1 binding intensity (PBM fluorescence), ETS1 alone (arbitrary fluorescence units); higher = stronger binding; conditions: ETS1 concentration 1 nM; RUNX1 concentration 0 nM
T1 sequence: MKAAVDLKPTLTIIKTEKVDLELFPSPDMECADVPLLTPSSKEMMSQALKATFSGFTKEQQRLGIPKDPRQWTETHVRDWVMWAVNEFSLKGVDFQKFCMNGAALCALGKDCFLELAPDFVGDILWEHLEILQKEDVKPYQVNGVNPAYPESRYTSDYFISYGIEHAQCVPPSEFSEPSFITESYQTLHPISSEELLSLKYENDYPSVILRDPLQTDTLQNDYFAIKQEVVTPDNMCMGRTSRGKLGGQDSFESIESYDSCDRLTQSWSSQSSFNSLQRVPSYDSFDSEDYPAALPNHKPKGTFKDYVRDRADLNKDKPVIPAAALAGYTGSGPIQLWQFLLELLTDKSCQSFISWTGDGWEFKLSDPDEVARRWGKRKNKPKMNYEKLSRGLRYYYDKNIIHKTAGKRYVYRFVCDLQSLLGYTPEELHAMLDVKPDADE

ETS1 [2] = biological target: T1, ETS1; assay: ETS1 binding intensity (PBM fluorescence) in presence of RUNX1, normalised to ETS1-only experiment (arbitrary fluorescence units); higher = stronger binding; conditions: ETS1 concentration 1 nM; RUNX1 concentration 25 nM
RUNX1 [3] = biological target: RUNX1 (UniProt Q01196); assay: RUNX1 binding intensity (PBM fluorescence) in presence of ETS1, normalised to RUNX1-only experiment (arbitrary fluorescence units); higher = stronger binding; conditions: RUNX1 concentration 2 nM; ETS1 concentration 25 nM
Chain of RUNX1 (Q01196 whole entry): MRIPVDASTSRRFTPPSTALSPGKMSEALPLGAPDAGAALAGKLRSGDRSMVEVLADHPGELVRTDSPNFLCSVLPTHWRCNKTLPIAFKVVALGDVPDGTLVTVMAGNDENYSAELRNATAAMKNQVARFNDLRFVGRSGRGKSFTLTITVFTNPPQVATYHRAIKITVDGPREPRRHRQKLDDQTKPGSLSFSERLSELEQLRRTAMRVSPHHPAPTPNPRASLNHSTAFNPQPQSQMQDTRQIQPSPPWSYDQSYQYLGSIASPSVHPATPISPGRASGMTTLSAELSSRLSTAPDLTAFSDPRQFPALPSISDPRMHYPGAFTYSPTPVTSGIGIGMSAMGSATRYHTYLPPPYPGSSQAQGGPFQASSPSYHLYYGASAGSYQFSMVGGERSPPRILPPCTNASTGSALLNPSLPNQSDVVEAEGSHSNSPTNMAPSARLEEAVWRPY
Protocol: (§1)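 Cooperative gcPBM on 36-bp genomic probes with neighbouring ETS1 and RUNX1 sites. Recombinant human RUNX1 (2 nM) was incubated alone or with ETS1 (25 nM) and detected with anti-RUNX1 antibody plus Alexa488 secondary. Values are medians over 4 replicate spots; the RUNX1+ETS1 data were normalised to the RUNX1-only data. The probes sit in constant array flanks that are not printed.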

RUNX1 [4] = biological target: RUNX1 (UniProt Q01196); assay: RUNX1 binding intensity (PBM fluorescence), RUNX1 alone (arbitrary fluorescence units); higher = stronger binding; conditions: RUNX1 concentration 2 nM; ETS1 concentration 0 nM
Protocol: as §1
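Wherever RUNX1 binding intensity (PBM fluorescence) in presence of ETS1, normalised to RUNX1-only experiment is given: Full-length recombinant human ETS1 or RUNX1 bound to double-stranded 36-bp genomic probes on microarrays, detected by protein-specific primary antibody and Alexa488 secondary, spot fluorescence as median of four replicate spots.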
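Wherever RUNX1 binding intensity (PBM fluorescence), RUNX1 alone is given: Full-length recombinant human RUNX1 bound to double-stranded 36-bp genomic probes on a high-density microarray, scored as Alexa488 fluorescence per spot via anti-RUNX1 antibody, median of four replicate spots.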

Sequence | ETS1 binding intensity (ETS1 [1]) | ETS1 binding intensity (ETS1 [2]) | RUNX1 binding intensity (RUNX1 [3]) | RUNX1 binding intensity (RUNX1 [4])
CCCCTCAGCTTCCGGGTGCTGCGGCCGCGGCCGAGA | 646 | 999 | 1980 | –
CTTAGTGTTTGAGGATGTGGGTTTTACAATCAGATC | 845 | 2490 | 1310 | –
TTGCTCCCGGAAGCCCCGCCCGACCGCGGCTCCTGA | 999 | 1970 | 1210 | –
CTCCTTCCTGTGTGTTACTCTTAAAAACCACAGAGG | 519 | 1780 | 3040 | –
CCATTTCCCGCCTACCGACCTGCTGCACCGCACGGA | – | – | 3390 | 1430
GCTGGGCCATCCTGCCACATGCACCGCATCTCTGGG | – | – | 878 | 759
GAGGCGACCCACATCCGCTGTGCGGGGGCAACTGCA | 957 | 1270 | 6600 | –
GACATCCAGGAAGTGGTGAGAAACCACGTGTGTGTT | 1630 | 4150 | 3070 | –
ACGGTGTGTCTCATTTCCTGTGGGTAACAGGCACCA | 2120 | 3240 | 1720 | –
GTTCCTAGGCAGGCAGGATGTGGCTATAAGCTACAT | 4700 | 6220 | 1150 | –
TTGGAGGCGGAAACAGGCACCGAAAGCGGTGGAAGT | 2150 | 2120 | 854 | –
GCCCCGGAAGTGGCCCGGCTGTTGGCCGCAGCGGGA | 2810 | 3480 | 1710 | –
CAAGGAGGCTTCCTGCGTGGGGCCGCAGAGCGAGTC | – | – | 869 | 658
CGGGCCGGATCGCCTTCGCCGCCGCCCGCCCGCAAA | – | – | 866 | 979
CCGCGAGCCGTCACTTCCTGTGGGCTGGGCCGAGCC | 1910 | 2470 | 1940 | –
CTCAGGGTACCAGGATGTGGTTTAGCTTAGGGGTGG | – | – | 2310 | 980
